This passage reports binding signal results from article PMC7862700, “An all-to-all approach to the identification of sequence-specific readers for epigenetic DNA modifications on cytosine”.

Test in all cases: DAPPL (digital affinity profiling via proximity ligation, sequencing); 10 mM Tris-HCl pH 7.5, 50 mM NaCl, 1 mM DTT, 4% glycerol, room temperature, 30 min; GST-TFs on glutathione beads, 16-mer random dsDNA library, 0.1% formaldehyde crosslink after washing; high values mean tight binding
One test addresses T1, FLI1 (Homo sapiens, UniProt Q01543 1-452).
T1 sequence: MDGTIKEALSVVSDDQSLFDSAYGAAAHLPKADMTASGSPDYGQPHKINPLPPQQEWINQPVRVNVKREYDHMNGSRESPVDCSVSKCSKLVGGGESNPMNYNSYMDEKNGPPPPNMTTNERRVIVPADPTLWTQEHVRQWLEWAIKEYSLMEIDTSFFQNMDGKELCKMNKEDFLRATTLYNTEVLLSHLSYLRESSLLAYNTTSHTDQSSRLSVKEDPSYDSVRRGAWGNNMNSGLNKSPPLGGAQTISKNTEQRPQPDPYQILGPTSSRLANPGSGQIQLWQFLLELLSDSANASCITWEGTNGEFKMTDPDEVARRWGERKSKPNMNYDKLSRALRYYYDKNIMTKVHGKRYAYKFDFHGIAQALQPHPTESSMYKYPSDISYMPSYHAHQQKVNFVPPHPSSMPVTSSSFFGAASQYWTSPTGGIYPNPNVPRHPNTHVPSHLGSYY
To be noted: protein: recombinant; tags: N-terminal GST; dsDNA, one strand shown. The procedure, abridged:
(§1)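 Sequencing on an Illumina NextSeq500 followed washing, crosslinking with 0.1% formaldehyde, proximity ligation (BsaI/T4 ligase, 1 h, 37 °C) and PCR amplification of pools that had been incubated for 30 min at room temperature with 200 nmole of a random double-stranded 16-mer DNA library in Tris/NaCl/DTT/glycerol buffer. Each pool held DNA-barcoded human transcription factors, expressed in yeast as GST fusions and captured on glutathione beads, plus a tag-only sample. Binding signal is a hexamer's read frequency for a factor divided by its frequency in the tag-only sample.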

The target in the next test is T2, ELK1 (Homo sapiens, UniProt P19419 1-428).
T2 sequence: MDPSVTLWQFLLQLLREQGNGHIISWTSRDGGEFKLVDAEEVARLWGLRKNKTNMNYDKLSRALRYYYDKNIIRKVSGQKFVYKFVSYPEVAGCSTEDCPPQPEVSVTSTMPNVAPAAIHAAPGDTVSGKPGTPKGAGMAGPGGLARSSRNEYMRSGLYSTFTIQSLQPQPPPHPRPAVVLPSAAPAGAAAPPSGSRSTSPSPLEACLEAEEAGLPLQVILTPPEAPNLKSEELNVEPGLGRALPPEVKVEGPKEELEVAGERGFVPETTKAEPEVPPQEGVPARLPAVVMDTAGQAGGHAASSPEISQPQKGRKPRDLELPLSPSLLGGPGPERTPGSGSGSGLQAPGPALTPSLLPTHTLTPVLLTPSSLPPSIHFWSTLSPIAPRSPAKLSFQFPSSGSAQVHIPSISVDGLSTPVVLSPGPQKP
The settings on record: protein: recombinant; tags: N-terminal GST; dsDNA, one strand shown. The procedure, abridged:
as §1

The target in a further test is T3, ERG (Homo sapiens, UniProt P11308 1-479).
T3 sequence: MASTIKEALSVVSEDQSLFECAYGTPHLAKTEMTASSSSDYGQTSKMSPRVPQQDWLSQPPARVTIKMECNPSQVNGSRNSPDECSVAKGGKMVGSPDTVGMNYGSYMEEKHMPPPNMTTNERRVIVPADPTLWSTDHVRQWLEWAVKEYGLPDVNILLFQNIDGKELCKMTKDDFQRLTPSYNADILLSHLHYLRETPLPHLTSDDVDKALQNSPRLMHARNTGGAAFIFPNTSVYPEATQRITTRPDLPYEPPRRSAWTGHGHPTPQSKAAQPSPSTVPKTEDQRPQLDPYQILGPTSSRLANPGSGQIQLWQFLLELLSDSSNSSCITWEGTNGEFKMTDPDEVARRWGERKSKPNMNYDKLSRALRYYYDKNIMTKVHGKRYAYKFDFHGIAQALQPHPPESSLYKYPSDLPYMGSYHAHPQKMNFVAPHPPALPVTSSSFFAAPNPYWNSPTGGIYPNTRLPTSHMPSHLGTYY
The settings on record: protein: recombinant; tags: N-terminal GST; dsDNA, one strand shown. The procedure, abridged: as §1

In a further test the target is ELF1 (Homo sapiens, UniProt P32519 1-619). The settings on record: protein: recombinant; tags: N-terminal GST; dsDNA, one strand shown. The procedure, abridged:
as §1

Another test concerns the target T4, EHF (Homo sapiens, UniProt Q9NZC4 1-300).
T4 sequence: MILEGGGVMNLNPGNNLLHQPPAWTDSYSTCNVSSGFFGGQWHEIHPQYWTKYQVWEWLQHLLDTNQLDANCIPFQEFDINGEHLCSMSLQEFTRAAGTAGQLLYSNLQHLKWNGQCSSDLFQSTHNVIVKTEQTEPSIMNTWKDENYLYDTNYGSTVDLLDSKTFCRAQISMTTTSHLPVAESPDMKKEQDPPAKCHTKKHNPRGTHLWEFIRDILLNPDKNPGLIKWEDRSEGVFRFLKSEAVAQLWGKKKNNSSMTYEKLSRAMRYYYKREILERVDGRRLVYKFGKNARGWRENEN
To be noted: protein: recombinant; tags: N-terminal GST; dsDNA, one strand shown. The procedure, abridged: as §1

Another test has as its target T5, ELK3 (Homo sapiens, UniProt P41970 1-407).
T5 sequence: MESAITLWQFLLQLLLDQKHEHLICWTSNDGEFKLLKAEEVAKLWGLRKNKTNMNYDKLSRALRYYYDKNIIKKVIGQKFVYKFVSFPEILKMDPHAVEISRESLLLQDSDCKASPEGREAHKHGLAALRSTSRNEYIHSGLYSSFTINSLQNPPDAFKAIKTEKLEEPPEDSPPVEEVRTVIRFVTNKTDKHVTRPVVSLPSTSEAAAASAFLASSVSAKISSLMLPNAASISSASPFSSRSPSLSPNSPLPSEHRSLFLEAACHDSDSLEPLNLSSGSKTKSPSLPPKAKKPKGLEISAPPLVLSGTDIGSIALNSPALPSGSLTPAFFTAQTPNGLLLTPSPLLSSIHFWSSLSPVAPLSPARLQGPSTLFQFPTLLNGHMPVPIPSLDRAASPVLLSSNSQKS
The settings on record: protein: recombinant; tags: N-terminal GST; dsDNA, one strand shown. The procedure, abridged:
as §1

A further test deals with T6, FEV (Homo sapiens, UniProt Q99581 1-238).
T6 sequence: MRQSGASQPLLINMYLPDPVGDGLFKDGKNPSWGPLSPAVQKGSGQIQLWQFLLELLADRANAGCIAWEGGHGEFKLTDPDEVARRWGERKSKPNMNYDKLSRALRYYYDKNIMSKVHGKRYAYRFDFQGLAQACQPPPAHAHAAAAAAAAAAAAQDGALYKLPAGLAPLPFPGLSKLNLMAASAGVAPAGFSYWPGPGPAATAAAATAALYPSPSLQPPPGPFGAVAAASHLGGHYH
The settings on record: protein: recombinant; tags: N-terminal GST; dsDNA, one strand shown. The procedure, abridged: as §1

A further test addresses ETV5 (Homo sapiens, UniProt P41161 1-510). To be noted: protein: recombinant; tags: N-terminal GST; dsDNA, one strand shown. The procedure, abridged: as §1
For another test, the target named is HSF1 (Homo sapiens, UniProt Q00613 1-529). To be noted: protein: recombinant; tags: N-terminal GST; chain copies: 3; dsDNA, one strand shown. The procedure, abridged: as §1
Chain of HSF1 (Q00613 whole entry): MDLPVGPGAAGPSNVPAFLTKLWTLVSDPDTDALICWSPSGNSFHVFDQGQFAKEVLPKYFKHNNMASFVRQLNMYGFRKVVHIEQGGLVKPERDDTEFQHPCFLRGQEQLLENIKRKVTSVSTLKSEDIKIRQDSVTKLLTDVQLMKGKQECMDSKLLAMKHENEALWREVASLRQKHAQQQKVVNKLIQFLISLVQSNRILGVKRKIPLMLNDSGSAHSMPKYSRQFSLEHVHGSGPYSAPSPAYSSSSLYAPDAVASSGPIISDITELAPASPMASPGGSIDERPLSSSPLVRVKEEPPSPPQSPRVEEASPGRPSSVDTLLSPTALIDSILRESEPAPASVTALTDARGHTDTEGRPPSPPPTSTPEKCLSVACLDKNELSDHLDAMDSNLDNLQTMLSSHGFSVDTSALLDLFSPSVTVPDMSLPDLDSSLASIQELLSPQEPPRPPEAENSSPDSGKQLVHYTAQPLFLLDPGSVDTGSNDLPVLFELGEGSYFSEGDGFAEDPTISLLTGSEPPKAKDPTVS
Another test deals with T7, SPIC (Homo sapiens, UniProt Q8N5J4 1-248).
T7 sequence: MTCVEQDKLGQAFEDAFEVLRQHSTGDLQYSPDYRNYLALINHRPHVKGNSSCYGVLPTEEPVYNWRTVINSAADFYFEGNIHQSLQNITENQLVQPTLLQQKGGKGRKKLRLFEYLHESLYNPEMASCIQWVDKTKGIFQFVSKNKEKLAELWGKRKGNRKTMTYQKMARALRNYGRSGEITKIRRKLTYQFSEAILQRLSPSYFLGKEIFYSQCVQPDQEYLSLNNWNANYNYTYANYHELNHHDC
The settings on record: protein: recombinant; tags: N-terminal GST; dsDNA, one strand shown. The procedure, abridged:
as §1

A further test has as its target ELF4 (Homo sapiens, UniProt Q99607 1-663). To be noted: protein: recombinant; tags: N-terminal GST; dsDNA, one strand shown. The procedure, abridged: as §1
Another test addresses T8, ELK4 (Homo sapiens, UniProt P28324-2 1-405).
T8 sequence: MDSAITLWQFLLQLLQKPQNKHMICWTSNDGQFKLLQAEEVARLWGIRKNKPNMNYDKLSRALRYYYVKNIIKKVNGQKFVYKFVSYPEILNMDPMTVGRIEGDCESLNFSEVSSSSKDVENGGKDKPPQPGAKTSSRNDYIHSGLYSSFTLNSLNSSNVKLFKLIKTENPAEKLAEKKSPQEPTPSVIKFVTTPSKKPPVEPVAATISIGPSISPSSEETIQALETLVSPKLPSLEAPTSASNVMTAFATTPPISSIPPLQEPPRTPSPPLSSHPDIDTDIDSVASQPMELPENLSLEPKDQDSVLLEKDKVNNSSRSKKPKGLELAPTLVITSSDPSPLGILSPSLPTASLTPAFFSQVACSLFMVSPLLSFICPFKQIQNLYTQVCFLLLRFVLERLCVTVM
To be noted: protein: recombinant; tags: N-terminal GST; dsDNA, one strand shown. The procedure, abridged: as §1

For another test, the target named is T9, ETV2 (Homo sapiens, UniProt O00321 1-342).
T9 sequence: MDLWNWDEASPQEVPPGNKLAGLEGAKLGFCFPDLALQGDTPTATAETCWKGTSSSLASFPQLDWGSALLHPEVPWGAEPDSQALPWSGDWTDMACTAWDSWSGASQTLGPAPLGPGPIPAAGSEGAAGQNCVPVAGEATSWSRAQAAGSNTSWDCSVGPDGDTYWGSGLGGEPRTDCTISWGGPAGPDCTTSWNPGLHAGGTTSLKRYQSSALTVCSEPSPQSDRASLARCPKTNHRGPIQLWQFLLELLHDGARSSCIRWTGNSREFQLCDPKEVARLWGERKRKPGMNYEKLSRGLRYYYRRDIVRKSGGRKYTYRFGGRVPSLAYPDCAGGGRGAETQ
To be noted: protein: recombinant; tags: N-terminal GST; dsDNA, one strand shown. The procedure, abridged: as §1

Another test addresses T10, ELF3 (Homo sapiens, UniProt P78545 1-371).
T10 sequence: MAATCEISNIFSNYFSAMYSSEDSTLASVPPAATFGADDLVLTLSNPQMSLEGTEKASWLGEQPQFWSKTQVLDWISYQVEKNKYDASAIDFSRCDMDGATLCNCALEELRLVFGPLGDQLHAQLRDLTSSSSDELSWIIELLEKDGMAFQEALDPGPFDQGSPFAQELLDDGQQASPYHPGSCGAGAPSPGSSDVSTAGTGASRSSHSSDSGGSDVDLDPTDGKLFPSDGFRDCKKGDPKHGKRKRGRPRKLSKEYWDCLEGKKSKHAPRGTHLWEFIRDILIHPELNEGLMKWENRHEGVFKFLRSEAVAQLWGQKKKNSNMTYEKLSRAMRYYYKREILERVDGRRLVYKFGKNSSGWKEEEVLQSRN
To be noted: protein: recombinant; tags: N-terminal GST; dsDNA, one strand shown. The procedure, abridged: as §1

Another test deals with CRX (Homo sapiens, UniProt O43186 1-299). To be noted: protein: recombinant; tags: N-terminal GST; dsDNA, one strand shown. The procedure, abridged:
as §1

The target in the next test is ETV1 (Homo sapiens, UniProt P50549 1-477). To be noted: protein: recombinant; tags: N-terminal GST; dsDNA, one strand shown. The procedure, abridged:
as §1

Chain of ELF4 (Q99607 whole entry): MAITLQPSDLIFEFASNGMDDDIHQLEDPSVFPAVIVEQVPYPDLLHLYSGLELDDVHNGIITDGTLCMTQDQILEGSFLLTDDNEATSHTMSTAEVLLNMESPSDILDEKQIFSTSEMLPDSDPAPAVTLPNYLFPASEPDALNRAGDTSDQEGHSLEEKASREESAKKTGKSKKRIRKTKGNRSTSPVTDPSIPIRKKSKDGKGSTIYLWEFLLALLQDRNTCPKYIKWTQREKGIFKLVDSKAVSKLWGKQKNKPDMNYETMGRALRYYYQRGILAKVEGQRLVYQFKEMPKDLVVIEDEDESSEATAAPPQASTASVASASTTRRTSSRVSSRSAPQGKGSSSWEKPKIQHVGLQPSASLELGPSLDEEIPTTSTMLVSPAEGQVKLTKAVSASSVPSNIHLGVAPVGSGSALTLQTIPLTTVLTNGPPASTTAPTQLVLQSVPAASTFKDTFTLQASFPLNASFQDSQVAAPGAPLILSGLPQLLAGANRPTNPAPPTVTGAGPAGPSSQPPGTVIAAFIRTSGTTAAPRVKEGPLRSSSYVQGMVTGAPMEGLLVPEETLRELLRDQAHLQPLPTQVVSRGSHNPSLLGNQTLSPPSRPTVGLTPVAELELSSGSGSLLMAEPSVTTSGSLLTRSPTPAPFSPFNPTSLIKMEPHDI
Chain of CRX (O43186 whole entry): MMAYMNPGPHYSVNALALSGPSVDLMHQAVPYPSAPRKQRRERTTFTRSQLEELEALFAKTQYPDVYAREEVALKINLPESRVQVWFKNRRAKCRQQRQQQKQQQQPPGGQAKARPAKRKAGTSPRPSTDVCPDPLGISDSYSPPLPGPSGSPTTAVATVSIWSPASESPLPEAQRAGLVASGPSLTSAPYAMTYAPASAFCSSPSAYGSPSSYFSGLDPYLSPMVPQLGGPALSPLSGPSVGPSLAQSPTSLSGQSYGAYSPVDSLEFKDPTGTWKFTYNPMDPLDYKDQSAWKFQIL
Chain of ETV5 (P41161 whole entry): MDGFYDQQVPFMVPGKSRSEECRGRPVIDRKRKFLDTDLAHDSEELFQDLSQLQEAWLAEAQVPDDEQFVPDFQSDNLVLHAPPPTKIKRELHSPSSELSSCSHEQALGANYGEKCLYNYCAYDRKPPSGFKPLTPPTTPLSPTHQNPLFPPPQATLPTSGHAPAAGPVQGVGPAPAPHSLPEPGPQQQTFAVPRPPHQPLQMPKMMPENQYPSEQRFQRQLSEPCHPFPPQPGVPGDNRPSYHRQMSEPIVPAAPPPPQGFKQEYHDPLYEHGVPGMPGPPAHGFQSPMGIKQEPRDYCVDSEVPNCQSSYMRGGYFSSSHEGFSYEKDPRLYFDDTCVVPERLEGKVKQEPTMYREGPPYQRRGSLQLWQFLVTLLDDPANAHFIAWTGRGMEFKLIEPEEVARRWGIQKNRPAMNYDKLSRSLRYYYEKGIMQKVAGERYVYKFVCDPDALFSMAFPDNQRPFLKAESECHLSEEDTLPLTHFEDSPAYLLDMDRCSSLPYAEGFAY
Chain of ELF1 (P32519 whole entry): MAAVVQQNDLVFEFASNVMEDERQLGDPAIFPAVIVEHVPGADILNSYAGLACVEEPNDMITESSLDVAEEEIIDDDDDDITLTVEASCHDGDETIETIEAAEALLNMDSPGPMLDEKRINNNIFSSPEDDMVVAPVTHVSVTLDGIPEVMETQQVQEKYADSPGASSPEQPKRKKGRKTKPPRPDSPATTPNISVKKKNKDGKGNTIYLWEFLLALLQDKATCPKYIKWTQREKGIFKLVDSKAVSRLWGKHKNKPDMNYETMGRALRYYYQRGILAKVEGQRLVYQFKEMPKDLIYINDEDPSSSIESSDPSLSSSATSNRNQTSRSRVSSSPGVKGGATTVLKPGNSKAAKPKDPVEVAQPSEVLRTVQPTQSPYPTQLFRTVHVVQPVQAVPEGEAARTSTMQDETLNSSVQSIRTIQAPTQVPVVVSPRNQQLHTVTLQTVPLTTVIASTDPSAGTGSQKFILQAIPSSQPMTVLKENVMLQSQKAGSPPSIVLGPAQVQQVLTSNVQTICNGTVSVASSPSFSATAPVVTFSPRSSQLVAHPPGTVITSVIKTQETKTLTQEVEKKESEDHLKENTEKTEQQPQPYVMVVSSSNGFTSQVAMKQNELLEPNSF
Chain of ETV1 (P50549 whole entry): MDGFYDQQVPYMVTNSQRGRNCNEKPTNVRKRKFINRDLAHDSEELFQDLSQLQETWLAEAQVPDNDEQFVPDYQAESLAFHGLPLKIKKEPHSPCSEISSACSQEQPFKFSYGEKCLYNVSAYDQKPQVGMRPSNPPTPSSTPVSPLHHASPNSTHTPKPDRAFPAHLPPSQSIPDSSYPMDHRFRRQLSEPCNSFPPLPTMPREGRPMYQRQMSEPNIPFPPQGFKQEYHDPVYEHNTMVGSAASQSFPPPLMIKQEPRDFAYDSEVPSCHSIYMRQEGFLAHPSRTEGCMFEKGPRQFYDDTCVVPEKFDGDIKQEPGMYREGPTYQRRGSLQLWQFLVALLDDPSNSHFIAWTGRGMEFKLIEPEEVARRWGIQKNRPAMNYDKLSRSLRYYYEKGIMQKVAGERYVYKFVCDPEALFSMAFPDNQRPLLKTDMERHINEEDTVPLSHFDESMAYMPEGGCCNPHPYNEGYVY

In the case of TACAAG, the binding signal was 1.06 fold enrichment (6-mer frequency, TF over GST control) in the test with FLI1; 1.03 fold enrichment (6-mer frequency, TF over GST control) with ELK1; 1.04 fold enrichment (6-mer frequency, TF over GST control) with ERG; 1.06 fold enrichment (6-mer frequency, TF over GST control) with ELF1; 1.09 fold enrichment (6-mer frequency, TF over GST control) in the test with EHF; 1.04 fold enrichment (6-mer frequency, TF over GST control) with ELK3. In addition, the binding signal was 1.01 fold enrichment (6-mer frequency, TF over GST control) in the test with FEV; 1.15 fold enrichment (6-mer frequency, TF over GST control) in the test with ETV5; 1.07 fold enrichment (6-mer frequency, TF over GST control) with HSF1; 1.17 fold enrichment (6-mer frequency, TF over GST control) with SPIC; 1.1 fold enrichment (6-mer frequency, TF over GST control) with ELF4; 1.16 fold enrichment (6-mer frequency, TF over GST control) with ELK4. Besides, the binding signal with ETV2 was 1.03 fold enrichment (6-mer frequency, TF over GST control); in the test with ELF3, 1.23 fold enrichment (6-mer frequency, TF over GST control); with CRX, 1.11 fold enrichment (6-mer frequency, TF over GST control); with ETV1, 1.06 fold enrichment (6-mer frequency, TF over GST control).
